For the assay, the target named is T1, ETS1 (UniProt P14921).
T1 sequence: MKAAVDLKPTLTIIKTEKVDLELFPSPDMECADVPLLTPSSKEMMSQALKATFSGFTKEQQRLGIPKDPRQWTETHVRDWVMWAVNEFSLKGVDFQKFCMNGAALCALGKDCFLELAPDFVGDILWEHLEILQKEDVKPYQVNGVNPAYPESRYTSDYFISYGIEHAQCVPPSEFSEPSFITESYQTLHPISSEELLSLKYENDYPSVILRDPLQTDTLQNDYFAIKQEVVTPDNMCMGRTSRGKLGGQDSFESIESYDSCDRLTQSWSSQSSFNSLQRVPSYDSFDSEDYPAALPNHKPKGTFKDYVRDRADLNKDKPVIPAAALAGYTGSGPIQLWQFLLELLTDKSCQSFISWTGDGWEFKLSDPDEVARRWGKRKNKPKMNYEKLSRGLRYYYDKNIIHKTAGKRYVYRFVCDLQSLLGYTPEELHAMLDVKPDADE
As to the kind of experiment: ETS1 binding intensity (PBM fluorescence) in presence of RUNX1, normalised to ETS1-only experiment (arbitrary fluorescence units); higher = stronger binding. As to conditions: ETS1 concentration 1 nM; RUNX1 concentration 25 nM.
Turning to ACAGATGGTCCGGAACTTCAGAAAACCACTCATTGT, the ETS1 binding intensity turned out to be 592.
As to ATGACTTAGCAACATCCTGACAACCACTACATTGTC, the ETS1 binding intensity was 420.
Regarding TACCACCTCAGGATGTCTGAACCACATGCAAGCAGG, the ETS1 binding intensity came to 571.
As for TAGGCCGGAAAGCACCACCGTCCTCCCGCAGGCCGC, the ETS1 binding intensity is 386.
With ACCAAACGTCACATCCGCGGTGCTGCTGTAATCCCA, the ETS1 binding intensity worked out at 389.
As for TGGCTTGAGCTCAGGAAGTTGTGGCTGCAGTAAGCT, the ETS1 binding intensity was determined as 1970.
The result for CAGCCAGCCAGGAAGCAGGGGCTGCGGGGCTGACAG reads 524; that for GGAGGAAGAGAGGAAACGGGGGCGGCCGCAGCTTCT, 1070; that for TTACTTCTCAGGAAGCGCTGTGGGGCTGGGGTTGCT, 513.
For CCATTCCCGGGCTTCCGCGGTGTCCCCACCCCCTAA, the ETS1 binding intensity came out at 652.
Take CCTGACTCTGGGTTTCCTCCCAGCCACAGACACCTG: the ETS1 binding intensity was found to be 412.
Turning to ACCGGAAGGGCGGGGGCGTGGCGAGGTACCGCAGAC, the ETS1 binding intensity is 2850.
In the case of GTCAGGAAACACATAGTTGTGTTTAACCTCAGGAAA, the ETS1 binding intensity amounted to 399.
Turning to CTGCGCTTCCGCTTCACCCGGAGTACAGCGGTCCTG, the ETS1 binding intensity worked out at 713.
Regarding AACACTATTTCCTTTCTTGCTGCCCACATTTTAACA, the ETS1 binding intensity was determined as 447.
As for ATGCGAGTCTGCTTCCTGCCACAAATCACAATTTGA, the ETS1 binding intensity was found to be 686.
Regarding CCATGAGGAGGGAGGAAATAGTGGTACGAGGGCTGC, the ETS1 binding intensity was 1040.
Turning to TACATAGGCGGAAGTGGCCTGCGGGCGCCGGAGTTG, the ETS1 binding intensity came out at 9480.
Regarding CTGCGTCCCGGAAGGAGCGAGCTTGCGGAGCGTGAA, the ETS1 binding intensity stood at 542.
The result for TGGGAAGGGTGAGGAGGAAGCGGTGGCCTTGCTCTG reads 604; that for CTTACAGATAAGGAAACTGAGGTTAAAATGTAGGGG, 656; that for GCACCGTGGCACTTCCGCGAGCGCCGCAGGCCCTGC, 360.
On to TCCTTTTCCGGTGGCGGCGCCGCGCGGTGAGGTTGT, for which the ETS1 binding intensity came out at 615.
As for CGCCGGTCCCATATCCTTTCTGCGGGGTGAGCAGCA, the ETS1 binding intensity was 431.
The result for TGTTTACTTCCTGGAGGCACTTTGGTTTTTCTTTCT reads 325.
On to AGGAGTGAGGAAGTGAGGCTGGCCTTGTGGGTGTGG, for which the ETS1 binding intensity amounted to 748.
Turning to CCATGCGCTGCTTCCTTCCACTTACCGCCCTCGCAC, the ETS1 binding intensity is 331.
CGAGTCAGGAAATCACAGCTCTGCGGGTGGGCTCCT: the ETS1 binding intensity was found to be 623.
For GAGGAGGCTGAGGAGGAAGTGCGGTGGCTGTTCTGC, the ETS1 binding intensity was 1470.
Take CTCAGCGGAAGAGCGGGCCTCTGGGCCGCAGTGACC: the ETS1 binding intensity was found to be 430.
For GAACACGGAAACACTGAGCTTTTACTTTGACCACAC, the ETS1 binding intensity came out at 440.
Turning to CCGCCTCCGGAAGAATTCTCTGCGGGCATGTTGCTG, the ETS1 binding intensity worked out at 775.
On to CTGGCAGGCCTCACTTCCTCACCACATGGCCCTCCC, for which the ETS1 binding intensity came to 640.
In the case of GCAAAGATACATCCTTCTCCCCACAGACTAAGTTTC, the ETS1 binding intensity was 412.
GCTTAGGCTCTTTCCTGTGTGGTGAGCACTAACCTC: the ETS1 binding intensity turned out to be 324.
Then CACCCAAGGATATGCTTTTTTTTGGCAAGCCACATC, with 451; and GGGCAGCATCCTGTGCCTGCTTCTCTTACCCACATC, with 453.
The result for TCTGAGAATGCAGGATATGTGTGTGGTCTCTAGTCA reads 1510.
Regarding ACGCTGGAATCGCGGAAACCGCCGGTGCACGTTGGA, the ETS1 binding intensity was 627.

These data come from the supplement of paper PMC10681739.
